Results filed as inconclusive are left out. Activity calls are given as the source filed them. Unless noted, calls come from the whole dose curve; as a rule, active = well fitted curve in either direction with a large enough effect (not every such curve was filed as active); inconclusive = small, poorly fitted or top-dose-only effect, or another doubt; inactive = flat fitted curve, though single readings scatter.
Assays:
[1] = AP1 Signaling Pathway (AID 357); conditions: ME-180 AP-1-bla reporter, EGF-induced, beta-lactamase ratio, 5 h; at 17.2 µM (top of the series) unless noted;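 note: ME-180 reporter cells stimulated with EGF at its EC50 level; % is set by controls: 0 for no effect and ±100 for the full control effect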
In short: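 Cells are seeded overnight, exposed to compound titrations and an EC50 level of EGF for 5 hours at 37 °C, then loaded with CCF4 dye for 2.5 hours. Beta-lactamase activity under the AP-1 element is read as a blue/green ratio.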

[2] = Stat Signaling Pathway (AID 446); conditions: ME-180 SIE beta-lactamase reporter, IL-6 stimulated, 5 h; at 17.2 µM (top of the series) unless noted;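 note: ME-180 cervical cancer cells given 40 pM IL-6 alongside compound; SIE-controlled beta-lactamase reporter measured as 460/530 nm FRET emission ratio; % is set by controls: 0 for no effect and ±100 for the full control effect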
In short: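 Reporter line: ME-180 cervical carcinoma, SIE-beta-lactamase. Treatment: compound with 40 pM IL-6, 5 hrs, 37 C, in low-serum OPTI-MEM with 10 mM HEPES pH 7.3. Detection: 460/530 nm fluorescence.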

[3] = biological target: Glucocorticoid receptor (Homo sapiens) (UniProt P04150); test: GR-GFP Redistribution (AID 450;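 active = compounds whose dose series gives a full or clear partial fitted curve of increased nuclear translocation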; note: potency is the fitted concentration of half-maximal effect)
[4] = biological target: Glucocorticoid receptor (Homo sapiens) (UniProt P04150); test: GR-EFC Redistribution (AID 451; calls by dose curve; note: potency is the fitted concentration of half-maximal effect); conditions: CHO-K1 GR-EFC translocation, beta-gal luminescence, 2 h
In short: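 Translocation of GR-ED fusion to nuclear EA restores b-gal, read by luminescence after 1 h room-temperature detection. Engineered CHO-K1 biosensor cells, 1,000/well, exposed 2 h at 37 C to titrations up to 46 uM final.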

[5] = biological target: 3',5'-cyclic-AMP phosphodiesterase 4B (Homo sapiens) (UniProt Q07343); test: qHTS Assay for Inhibitors of PDE-IV (AID 607; active = well fitted activation curve with a large enough effect in the main read-out, with a control signal flat, not every such curve was filed as active; note: % of control where 0% means no effect)
In short: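 Cell-based read-out of cAMP via a modified cyclic nucleotide-gated channel and membrane potential dye (535/590 nm) in HEK293 cells expressing PDE4 endogenously. Compounds tested up to 22.9 uM final; 100 uM RO 20-1724 reference.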

[6] = biological target: Guanine nucleotide-binding protein G(i) subunit alpha-1 (Homo sapiens) (UniProt P63096); test: qHTS Assay for Inhibitors of RGS12 GoLoco Motif Activity (Green Fluorophore) (AID 879; active = well fitted curve in the direction sought with a large enough effect; an effect the other way counts as inactive or inconclusive;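 note: 0% = labeled peptide with Gαi1 and full inhibition = labeled peptide alone without protein; negative values mean loss of peptide binding seen as reduced polarization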)
In short: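 Fluorescence polarization assay: 50 nM Gαi1 with 10 nM FITC-labeled RGS12 GoLoco peptide in 10 mM Tris pH 7.5, 150 mM NaCl, 0.1 mM GDP, 0.05% NP40, 10 min at room temperature with compound.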

[7] = qHTS Assay for Identification of Small Molecule Agonists for Thrombopoietin (TPO) Signaling Pathway (AID 917; active = well fitted curve in the direction sought with a large enough effect; an effect the other way counts as inactive or inconclusive; note: % is set by controls: 0 for no effect and ±100 for the full control effect)
In short: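 Activators of TPO signaling were sought in murine Ba/F3 cells transfected with the human receptor, using a luciferase gene driven by the Glycoprotein IIb promoter; 24-hr compound exposure at 37 C alongside 26 pM TPO, in IL-3-free medium.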

[8] = biological target: Muscarinic acetylcholine receptor M1 (Rattus norvegicus) (UniProt P08482); test: qHTS Assay for Antagonists of Acetylcholine Muscarinic M1 Receptor: Kinetic Measurement of Intracellular Calcium Response (AID 943; active = well fitted curve in the direction sought with a large enough effect; an effect the other way counts as inactive or inconclusive;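 note: Fluo-4 calcium signal as peak divided by basal fluorescence over 4 min; nearly all actives have a fitted effect of over 75% in size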)
In short: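 Intracellular calcium flux, recorded with Fluo-4 in a kinetic plate reader, served as signal; the response to carbachol at EC80 (100 nM final) was taken as maximal over minimal fluorescence after a 10 min compound pre-incubation in rat M1-CHO cells.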

[9] = biological target: Muscarinic acetylcholine receptor M1 (Rattus norvegicus) (UniProt P08482); test: qHTS Assay for Antagonists of Acetylcholine Muscarinic M1 Receptor: Measurement of IP-One Response (AID 944; active = well fitted curve in the direction sought with a large enough effect; an effect the other way counts as inactive or inconclusive; note: nearly all actives have a fitted effect of over 75% in size)
In short: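 Steps: plate transfected CHO-M1 cells overnight; add test compound, 10 min; add carbachol (200 nM, EC80) in stimulation buffer with LiCl; incubate 30 min; add labelled IP1 tracer and anti-IP1 antibody in lysis buffer; read HTRF after 10 min.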

[10] = biological target: Pyruvate kinase (Leishmania mexicana) (UniProt Q27686); test: qHTS Validation Assay for Inhibitors of Leishmania Mexicana Pyruvate Kinase (AID 945; active = well fitted curve in the direction sought with a large enough effect; an effect the other way counts as inactive or inconclusive;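 note: 0% = DMSO only neutral control wells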)
In short: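 Compounds are tested as eight-point concentration series. Reactions contain 0.2 nM LmPYK E451W, 0.5 mM PEP, 0.1 mM ADP, 7 mM MgCl2 and 50 mM KCl at pH 7.2, run 1 h at room temperature, then read by PKLight luminescence.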

[11] = biological target: Pyruvate kinase PKM (Homo sapiens) (UniProt P14618); test: qHTS Assay for Activators of Human Muscle Pyruvate Kinase (AID 954; active = well fitted curve in the direction sought with a large enough effect, not every such curve was filed as active;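 note: 0% = uninhibited enzyme and -100% = no enzyme or full thiadiazolimine inhibition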)
In short: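 Human PKM2 activity is measured as ATP generation, detected by luciferase-coupled luminescence. The enzyme (0.1 nM) acts on 0.5 mM PEP and 0.1 mM ADP for 1 h at ambient temperature; data are normalized to uninhibited and full-inhibition wells.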

[12] = biological target: Alpha-galactosidase A (Homo sapiens) (UniProt P06280); test: Counterscreen for Glucocerebrosidase Inhibitors: qHTS Assay for Human alpha-Galactosidase at pH 4.5 (AID 992; active = well fitted curve in the direction sought with a large enough effect; an effect the other way counts as inactive or inconclusive; note: 0% is about no effect)
In short: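 Quantitative HTS: compounds tested from 0.7 nM up to 77 uM against 2 nM enzyme with 80 uM 4-MU alpha-D-galactopyranoside. The 20 min room-temperature reaction is stopped with 1M NaOH/1M glycine, pH 10.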

[13] = biological target: Mitogen-activated protein kinase 10 (Mus musculus) (UniProt Q61831); test: JNK3 AlphaScreen Assay (AID 530);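 note: kinase came from lysate of stimulated human HepG2 cells; signal reports phosphorylation of biotinylated GST-cJun 1-79 at Ser73 with 10 µM ATP; % is set by controls: 0 for no effect and ±100 for the full control effect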
In short: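 Room-temperature AlphaScreen kinase assay; pre-activated HepG2 lysate as JNK3 source, biotin-GST-cJun(1-79) substrate, 10 uM ATP, compound 15 min preincubation.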

[14] = biological target: Cytochrome P450 3A4 (Homo sapiens) (UniProt P08684); test: qHTS Assay for Activators of Cytochrome P450 3A4 (AID 885; active = well fitted curve in the direction sought with a large enough effect; an effect the other way counts as inactive or inconclusive; note: nearly all actives have a fitted effect of over 65% in size)
In short: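 Signal was normalized against complete inhibition by 57 uM ketoconazole. The reaction used 20nM CYP3A4 with 25uM Luciferin-PPXE, 10-min compound preincubation and a 60-min NADPH-supported step at RT.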

Sequence of Glucocorticoid receptor (Homo sapiens) (P04150 whole entry, looked up, the tested form may be a part): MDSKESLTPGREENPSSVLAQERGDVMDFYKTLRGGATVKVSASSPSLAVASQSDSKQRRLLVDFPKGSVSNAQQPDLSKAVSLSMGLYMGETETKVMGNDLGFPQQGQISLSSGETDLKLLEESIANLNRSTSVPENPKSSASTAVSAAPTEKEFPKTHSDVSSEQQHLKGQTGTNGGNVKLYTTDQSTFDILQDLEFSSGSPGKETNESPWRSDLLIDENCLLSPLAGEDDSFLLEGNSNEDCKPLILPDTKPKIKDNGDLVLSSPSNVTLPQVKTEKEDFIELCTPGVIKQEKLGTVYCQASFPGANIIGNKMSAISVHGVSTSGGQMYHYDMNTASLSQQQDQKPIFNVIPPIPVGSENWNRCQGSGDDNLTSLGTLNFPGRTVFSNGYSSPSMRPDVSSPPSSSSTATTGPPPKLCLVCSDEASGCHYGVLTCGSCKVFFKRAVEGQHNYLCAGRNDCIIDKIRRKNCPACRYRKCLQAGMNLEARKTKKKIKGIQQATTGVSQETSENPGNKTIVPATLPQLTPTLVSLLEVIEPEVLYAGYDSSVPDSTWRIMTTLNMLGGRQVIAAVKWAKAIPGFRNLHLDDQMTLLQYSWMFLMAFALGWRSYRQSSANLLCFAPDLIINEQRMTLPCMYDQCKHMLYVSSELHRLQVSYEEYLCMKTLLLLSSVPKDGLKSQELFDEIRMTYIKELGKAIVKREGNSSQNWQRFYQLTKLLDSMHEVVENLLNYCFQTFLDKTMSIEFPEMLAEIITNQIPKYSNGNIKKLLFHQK
Sequence of Muscarinic acetylcholine receptor M1 (Rattus norvegicus) (P08482 whole entry, looked up): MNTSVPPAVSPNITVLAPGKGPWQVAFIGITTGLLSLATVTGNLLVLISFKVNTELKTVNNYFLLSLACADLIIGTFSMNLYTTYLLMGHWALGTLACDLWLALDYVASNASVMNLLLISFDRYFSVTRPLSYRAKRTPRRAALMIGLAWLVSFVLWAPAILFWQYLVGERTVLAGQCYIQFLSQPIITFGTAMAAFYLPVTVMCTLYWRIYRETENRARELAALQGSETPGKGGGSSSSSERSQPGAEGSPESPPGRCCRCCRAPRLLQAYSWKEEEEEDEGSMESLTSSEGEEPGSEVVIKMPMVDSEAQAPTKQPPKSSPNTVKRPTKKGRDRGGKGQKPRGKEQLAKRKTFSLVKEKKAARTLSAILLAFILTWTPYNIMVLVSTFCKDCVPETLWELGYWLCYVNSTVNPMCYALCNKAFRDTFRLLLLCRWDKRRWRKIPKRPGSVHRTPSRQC
Sequence of 3',5'-cyclic-AMP phosphodiesterase 4B (Homo sapiens) (Q07343 whole entry, looked up): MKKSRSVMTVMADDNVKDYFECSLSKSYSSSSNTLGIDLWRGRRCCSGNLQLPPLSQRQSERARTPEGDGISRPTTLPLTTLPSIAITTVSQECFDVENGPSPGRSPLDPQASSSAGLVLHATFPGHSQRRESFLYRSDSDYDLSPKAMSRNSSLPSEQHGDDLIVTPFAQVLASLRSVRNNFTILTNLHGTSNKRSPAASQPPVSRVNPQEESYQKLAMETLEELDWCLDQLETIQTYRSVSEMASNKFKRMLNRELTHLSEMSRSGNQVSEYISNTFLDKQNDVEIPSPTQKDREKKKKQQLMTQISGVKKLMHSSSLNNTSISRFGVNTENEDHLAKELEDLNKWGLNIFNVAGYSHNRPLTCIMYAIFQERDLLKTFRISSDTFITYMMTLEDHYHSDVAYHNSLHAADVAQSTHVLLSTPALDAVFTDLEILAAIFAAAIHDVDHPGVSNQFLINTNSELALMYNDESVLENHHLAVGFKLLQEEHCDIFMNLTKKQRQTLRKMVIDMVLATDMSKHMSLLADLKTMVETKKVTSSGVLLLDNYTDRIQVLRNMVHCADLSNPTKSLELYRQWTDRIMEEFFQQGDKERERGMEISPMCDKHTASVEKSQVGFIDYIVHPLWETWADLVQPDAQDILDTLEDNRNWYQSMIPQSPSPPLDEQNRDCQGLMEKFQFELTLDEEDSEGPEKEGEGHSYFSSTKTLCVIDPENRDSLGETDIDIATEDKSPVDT
Sequence of Alpha-galactosidase A (Homo sapiens) (P06280 whole entry, looked up): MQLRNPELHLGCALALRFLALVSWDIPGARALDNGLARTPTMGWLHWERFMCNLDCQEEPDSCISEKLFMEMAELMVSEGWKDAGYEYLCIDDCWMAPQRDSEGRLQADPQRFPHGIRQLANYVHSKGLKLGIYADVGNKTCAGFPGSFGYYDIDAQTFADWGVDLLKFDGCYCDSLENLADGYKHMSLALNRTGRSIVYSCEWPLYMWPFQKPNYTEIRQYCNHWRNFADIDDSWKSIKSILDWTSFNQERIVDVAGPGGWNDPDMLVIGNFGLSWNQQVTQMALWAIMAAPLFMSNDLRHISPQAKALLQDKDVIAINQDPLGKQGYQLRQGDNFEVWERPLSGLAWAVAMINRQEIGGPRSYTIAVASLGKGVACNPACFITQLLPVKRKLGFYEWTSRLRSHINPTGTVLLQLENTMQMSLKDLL
Sequence of Guanine nucleotide-binding protein G(i) subunit alpha-1 (Homo sapiens) (P63096 whole entry, looked up): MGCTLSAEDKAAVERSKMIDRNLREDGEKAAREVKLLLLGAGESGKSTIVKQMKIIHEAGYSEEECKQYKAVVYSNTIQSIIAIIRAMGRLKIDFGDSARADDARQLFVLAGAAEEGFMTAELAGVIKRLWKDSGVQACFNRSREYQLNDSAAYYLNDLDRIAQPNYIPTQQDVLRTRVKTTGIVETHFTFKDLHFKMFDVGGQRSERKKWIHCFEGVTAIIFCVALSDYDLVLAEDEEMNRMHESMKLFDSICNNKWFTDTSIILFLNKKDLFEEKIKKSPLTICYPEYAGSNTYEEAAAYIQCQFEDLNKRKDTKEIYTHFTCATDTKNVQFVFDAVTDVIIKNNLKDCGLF
Sequence of Pyruvate kinase PKM (Homo sapiens) (P14618 whole entry, looked up): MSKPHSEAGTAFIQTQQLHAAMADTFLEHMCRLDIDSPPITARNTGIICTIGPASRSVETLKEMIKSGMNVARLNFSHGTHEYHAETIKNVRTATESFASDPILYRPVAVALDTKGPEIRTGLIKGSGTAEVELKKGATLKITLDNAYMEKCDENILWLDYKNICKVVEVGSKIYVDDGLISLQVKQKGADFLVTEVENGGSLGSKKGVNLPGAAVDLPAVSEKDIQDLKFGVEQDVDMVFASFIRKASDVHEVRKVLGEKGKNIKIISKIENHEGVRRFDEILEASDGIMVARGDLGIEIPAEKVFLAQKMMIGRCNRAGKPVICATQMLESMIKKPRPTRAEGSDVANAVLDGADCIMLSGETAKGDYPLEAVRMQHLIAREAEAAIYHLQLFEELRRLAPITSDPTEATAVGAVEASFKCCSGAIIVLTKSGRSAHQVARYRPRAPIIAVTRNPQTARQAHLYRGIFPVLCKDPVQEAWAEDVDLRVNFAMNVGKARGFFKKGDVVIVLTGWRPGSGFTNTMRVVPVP
Sequence of Cytochrome P450 3A4 (Homo sapiens) (P08684 whole entry, looked up): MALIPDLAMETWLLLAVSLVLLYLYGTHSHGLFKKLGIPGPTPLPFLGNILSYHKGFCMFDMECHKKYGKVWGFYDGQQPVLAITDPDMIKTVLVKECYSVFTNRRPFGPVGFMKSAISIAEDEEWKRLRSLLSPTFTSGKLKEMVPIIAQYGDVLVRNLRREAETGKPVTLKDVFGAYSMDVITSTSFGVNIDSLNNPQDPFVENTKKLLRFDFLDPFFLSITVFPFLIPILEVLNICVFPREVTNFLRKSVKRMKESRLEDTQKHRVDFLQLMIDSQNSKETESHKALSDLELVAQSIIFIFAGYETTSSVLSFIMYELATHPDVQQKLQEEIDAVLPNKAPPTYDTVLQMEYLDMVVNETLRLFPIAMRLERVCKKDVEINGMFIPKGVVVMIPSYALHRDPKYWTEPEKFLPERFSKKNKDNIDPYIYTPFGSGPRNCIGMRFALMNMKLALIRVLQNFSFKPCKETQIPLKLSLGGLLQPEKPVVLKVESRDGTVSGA
Sequence of Pyruvate kinase (Leishmania mexicana) (Q27686 2-499 E452W): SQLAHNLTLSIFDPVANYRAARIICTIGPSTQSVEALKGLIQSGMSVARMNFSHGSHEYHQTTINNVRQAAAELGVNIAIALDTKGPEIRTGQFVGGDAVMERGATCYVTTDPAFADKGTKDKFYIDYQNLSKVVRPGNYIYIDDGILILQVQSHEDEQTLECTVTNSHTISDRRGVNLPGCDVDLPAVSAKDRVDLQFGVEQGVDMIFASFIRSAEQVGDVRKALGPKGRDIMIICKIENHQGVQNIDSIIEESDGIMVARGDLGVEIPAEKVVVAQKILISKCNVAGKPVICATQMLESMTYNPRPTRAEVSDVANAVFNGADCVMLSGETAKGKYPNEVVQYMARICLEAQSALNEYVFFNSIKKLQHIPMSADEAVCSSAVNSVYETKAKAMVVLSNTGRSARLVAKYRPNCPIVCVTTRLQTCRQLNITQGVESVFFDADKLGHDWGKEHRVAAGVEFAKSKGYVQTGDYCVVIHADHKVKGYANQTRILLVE

NC[C@@H]1O[C@@H](O[C@H]2[C@@H](O)[C@H](O[C@@H]3[C@H](O)[C@H](N)C[C@H](N)[C@H]3O[C@@H]3O[C@@H](CO)[C@H](O)[C@H](O)[C@@H]3N)O[C@H]2CO)[C@H](N)[C@H](O)[C@@H]1O
inactive: activity change, negative = inhibition [1] 7.75% [at 38 µM] | activity, negative = inhibition [2] -13.5% [at 38 µM] | Potency [3] > 46 µM | Potency [4] > 46 µM | Potency [5] | outcome [6] | Potency [7] | Potency [8] | Potency [9] | Potency [10] | outcome [11] | outcome [12]

CCOC(=O)C1=C(C)NC(C)=C(C(=O)OC)[C@@H]1c1cccc(Cl)c1Cl
inactive: activity change, negative = inhibition [1] -13.1% | activity, negative = inhibition [2] -13.3% | Potency [3] > 20.6 µM | Potency [4] > 20.6 µM | Potency [13]

CC[C@H](c1ccccc1)c1cc(C(C)(C)C)cc(C(C)(C)C)c1O
inactive: activity change, negative = inhibition [1] 7.36% [at 7.69 µM] | activity, negative = inhibition [2] 3.9% [at 7.69 µM] | Potency [3] > 46 µM | Potency [4] > 9.22 µM | activity change, negative = inhibition [13] 6.57% [at 11.4 µM] | Potency [5] | activity change, positive = activation [14] -33% [at 11.4 µM]

— PubChem BioAssay (NCATS)
